PubChem BioAssay AID2549 (National Center for Advancing Translational Sciences (NCATS), 2010)
Where “and” joins values, the source holds several entries; their conditions need not be identical. Identical values can stand only once. Screen size: about 240,000 compounds; about 1,300 (0.54%) were called active. About 1% were inconclusive and are not listed. The call rests on the fitted dose curve; in most records, active means well fitted inhibition curve with a large enough effect; inconclusive means small, poorly fitted or top-dose-only effect; inactive means flat fitted curve, though single readings scatter. The full list was thinned out, with actives kept by preference. Some compounds were tested as several samples or in several runs, with calls that do not always agree.

These compounds were tested against ATP-dependent DNA helicase Q1 (Homo sapiens) (UniProt P46063) (assay: qHTS Assay for Inhibitors of RecQ-Like Dna Helicase 1 (RECQ1)). Details: RECQ1 DNA unwinding, red fluorescence kinetic read; series mostly up to 57.3 µM; activity, negative = inhibition: at the top concentration.
ATP-dependent DNA helicase Q1 (Homo sapiens), sequence (P46063 whole entry, looked up): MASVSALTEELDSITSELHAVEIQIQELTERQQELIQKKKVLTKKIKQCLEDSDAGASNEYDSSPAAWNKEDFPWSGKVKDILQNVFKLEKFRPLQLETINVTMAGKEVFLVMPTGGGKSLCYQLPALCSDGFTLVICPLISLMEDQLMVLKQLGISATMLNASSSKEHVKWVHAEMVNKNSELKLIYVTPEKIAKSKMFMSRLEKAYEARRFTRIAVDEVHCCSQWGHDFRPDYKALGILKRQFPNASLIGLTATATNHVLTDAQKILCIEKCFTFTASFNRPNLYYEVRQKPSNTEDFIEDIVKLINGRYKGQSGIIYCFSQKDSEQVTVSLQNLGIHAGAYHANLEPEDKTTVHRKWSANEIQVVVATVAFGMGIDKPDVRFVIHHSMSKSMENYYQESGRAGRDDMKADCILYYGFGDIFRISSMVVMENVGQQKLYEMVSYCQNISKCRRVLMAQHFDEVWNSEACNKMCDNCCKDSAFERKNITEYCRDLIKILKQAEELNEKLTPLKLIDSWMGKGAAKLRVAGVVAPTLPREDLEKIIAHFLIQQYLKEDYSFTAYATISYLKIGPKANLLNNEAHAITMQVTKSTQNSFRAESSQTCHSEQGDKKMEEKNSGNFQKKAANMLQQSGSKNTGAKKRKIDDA
In short: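 50 nM RECQ1T1 preincubated 15 min with compound in Tris pH 8.0 buffer with MgCl2, DTT, Tween-20 and 2.5 ug/ml poly(dI-dC); started with 200 nM TAMRA/BHQ-2 forked duplex and 2 mM ATP. Unwinding read as fluorescence (525/598 nm), two reads 2 h apart.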
Further: nearly all actives have a fitted effect of over 30% in size.
Potency means the concentration at half of the fitted maximal effect.
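Wherever activity, negative = inhibition is given: plate controls were vehicle for no effect and no enzyme for full effect.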

Row | SMILES | activity, negative = inhibition | Potency | outcome
1 | Cc1ccc(C)c(SCc2nc3sc(C(=O)O)c(C)c3c(=O)[nH]2)c1 | 2.12% (inactive) | – | –
2 | O=C(CCCN1C(=O)/C(=C/c2ccco2)SC1=S)Nc1ccccc1 | -20% (inactive) | – | –
3 | Cc1ccc(-c2cc(C(=O)N/N=C/C=C/c3ccco3)c3ccccc3n2)cc1C | – | – | inactive
4 | NC(=O)c1sc(-c2ccsc2)cc1N | – | – | inactive
5 | CC(=O)Nc1ccc(/C=N/NC(=O)c2cccs2)cc1 | -2.49% (inactive) | – | –
6 | CCCCCOC(=O)NCCOC(=O)Nc1ccc(C(=O)OCC)cc1 | -10.1% (inactive) | – | –
7 | Cc1ccc(NC(=O)CSc2nc(CSc3ccc(C)cc3)cc(=O)[nH]2)cc1 | 34.7% (inactive) | – | –
8 | O=C(NNC(=O)c1cc2c(s1)CCCC2)c1ccccc1 | 1.32% (inactive) | – | –
9 | Nc1ccc2nc3c(=O)[nH]c(=S)[nH]c3nc2c1 | – | 7.94 µM (active) | –
10 | C=CCn1c(=S)[nH]c2scc(-c3ccco3)c2c1=O | – | 31.6 µM (active) | –
11 | CC(C)(C)N(Cc1ccccc1)C(=O)COC(=O)CCc1c[nH]c2ccccc12 | -1.03% (inactive) | – | –
12 | COc1cccc(C(=O)Nc2c3c(nn2-c2cccc(C)c2C)CS(=O)(=O)C3)c1OC | -0.603% (inactive) | – | –
13 | CC12CCC(C(=O)N(c3cccc(Cl)c3)C1=O)C2(C)C (stereo not drawn) | 3.9% (inactive) | – | –
14 | COc1cc(OC)c2c(C)cc(=O)oc2c1C(CCN1CCCCC1)c1ccc(N(C)C)cc1 (stereo not drawn) | – | – | inactive
15 | C=C1CCN(C(CC(C)C)C(=O)NCc2cc(OC)c(OC)c(OC)c2)S(=O)(=O)c2ccccc21 (stereo not drawn) | – | inactive | –
16 | O=C(NN1C(=O)C2C(C1=O)C1C=CC2C12CC2)c1ccccc1Cl (stereo not drawn) | -3.11% (inactive) | – | –
17 | O=c1[nH]c(=O)c2nc3ccccc3nc2[nH]1 | – | – | inactive
18 | CCOC(=O)C1=C(C)N=C2c3ccccc3C(=O)C2C1c1ccc(Br)cc1 (stereo not drawn) | -6.22% (inactive) | – | –
19 | O=C(N/N=C/C=C/c1ccco1)c1cccs1 | – | 35.5 µM (active) | –
20 | NC(N)=N/N=C/c1ccc(Cl)c([N+](=O)[O-])c1 | -12.1% (inactive) | – | –
21 | O=S(O)S(=O)(=O)O | -3.85% (inactive) | – | –
22 | CCN1C(=O)c2cccc3c(N)ccc1c23 | -7.81% (inactive) | – | –
23 | CC(C)=CCC[C@]1(C)[C@@H](CC=C(C)C)C[C@@]2(CC=C(C)C)C(=O)[C@]1(C(=O)C(C)C)C(=O)C(CC=C(C)C)=C2O | -0.0015% (inactive) | – | –
24 | O=C(COC(=O)CCC(=O)c1cccs1)NCc1ccco1 | – | 7.94 µM (active) | –

Row | SMILES | activity, negative = inhibition | Potency | outcome
25 | Cc1cc(/C=N/NC(=O)c2cccnc2)c(C)n1CC(C)C | – | – | inactive
26 | CCC(C)(C)NC(=O)c1cc([N+](=O)[O-])ccc1N1CCCCC1 | -6.6% (inactive) | – | –
27 | CCOC(=O)C(C)Sc1nnc(CSc2nc3nc(C)cc(C)n3n2)o1 (stereo not drawn) | -0.989% (inactive) | – | –
28 | Oc1ccc(N=Cc2sc3ccccc3c2Cl)cc1 | – | 8.91 µM (active) | –
29 | COc1ccc(OCC(=O)Nc2nnc(-c3ccco3)s2)cc1 | – | 31.6 µM (active) | –
30 | O=[N+]([O-])c1cccc(Nc2c3ccccc3nc3ccccc23)c1 | -1.8% (inactive) | – | –
31 | O=c1ccn([C@@H]2O[C@H](COP(=O)(O)OP(=O)(O)OP(=O)(O)O)[C@@H](O)[C@H]2O)c(=O)[nH]1 | 6.8% (inactive) | – | –
32 | O=C(N/N=C/c1sc(N2CCCCC2)nc1-c1cccs1)c1cccnc1 | – | 10 µM (active) | –
33 | O=C(NCc1ccccn1)c1cc(-c2ccccc2Cl)on1 | -5.28% (inactive) | – | –
34 | CCOCCOC(=O)C(C)Oc1ccc(Oc2ncc(C(F)(F)F)cc2Cl)cc1 (stereo not drawn) | -19.4% (inactive) | – | –
35 | O=C1c2ccccc2C(=O)N1CCCc1nc(-c2ccccc2)no1 | – | – | inactive
36 | Cc1ccc(CNC(=O)C2(C(F)(F)F)C/C(=C\Cc3ccccc3)CCCO2)o1 (stereo not drawn) | – | – | inactive
37 | COc1ccc(C2/C=C\CN(Cc3ccco3)C(C)C(=O)N2Cc2ccc(F)cc2)cc1 (stereo not drawn) | -12.4% (inactive) | – | –
38 | Nc1ccc2c3c(cccc13)C(=O)NC2=O | – | inactive and 25.1 µM (active) | –
39 | NC(=O)COC(=O)/C=C/c1ccc2ccccc2n1 | -3.52% (inactive) | – | –
40 | O=C(O)C1CC=CC2CCN(C3CCCCC3)C(=O)C21 (stereo not drawn) | 13.2% (inactive) | – | –
41 | CCC(C)NC(=O)CSC1=Nc2ccccc2C2=NC(CCC(=O)NCc3ccco3)C(=O)N12 (stereo not drawn) | -4.68% (inactive) | – | –
42 | COc1cc(OC)c2c(c1C(CCN1CCCCC1)c1ccc(N(C)C)cc1)OC(=O)CC2c1ccc(N(C)C)cc1 (stereo not drawn) | -1.54% (inactive) | – | –
43 | O=C(Nc1ccc2nccnc2c1)c1ccco1 | – | inactive | –
44 | O=[N+]([O-])c1ccc(C=Nc2ccc(Cl)cc2Cl)s1 | – | 25.1 µM (active) | –
45 | C=CCNC(=S)NNC(=O)c1cc(Cl)ccc1OC | -9.23% (inactive) | – | –
46 | COc1ccc(NC(=O)Nc2ccc3nsnc3c2)cc1 | -33.9% (inactive) | – | –
47 | c1ccc(CN2CCC(N=C3NN=C(c4ccc5c(c4)OCCO5)CS3)CC2)cc1 | -3.29% (inactive) | – | –
48 | O=C1OCCN1C(=O)[C@H]1[C@H](c2ccc(Cl)cc2)C(c2cccc(Cl)c2)=NN1c1ccc(Br)cc1 | – | 25.1 µM (active) | –
